Bioassay records deposited in PubChem by National Center for Advancing Translational Sciences (NCATS).
Sm TGR block – S. mansoni TGR enzyme inhibition. Potency, µM (top dose mostly 114 µM), for the others: top-dose activity change, negative = inhibition, actives largely listed as inhibitors. Q962Y6. hit rate 3% among 360,000. purified TGR, DTNB reduction, TNB absorbance 405 nm; active = well fitted inhibition curve with a large enough effect; inconclusive = small, poorly fitted or top-dose-only effect; inactive = no such curve, though single readings can be large or run the other way; note: potency is the fitted concentration of half-maximal effect; % is set by controls: 0 for no effect and ±100 for the full control effect; nearly all actives have a fitted effect of over 60% in size
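Kinetic colorimetric format: TGR-catalysed, NADPH-driven DTNB reduction monitored via TNB absorbance. Enzyme dispensed at 20 nM; compound exposure 15 min at room temperature before reaction start.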
FMDV inh – antivirals against foot and mouth disease virus; FMDV antiviral cell-based qHTS; Potency, µM (doses to about 57.9 µM), for inactives: at the highest dose activity change, negative = inhibition, actives largely listed as inhibitors; hit rate 1.2% among 410,000; AID 1159524; calls by dose curve; tested in HEK293T cells; note: read-out not given here; potency is the fitted concentration of half-maximal effect; % is set by controls: 0 for no effect and ±100 for the full control effect; nearly all actives have a fitted effect of over 45% in size
Shiga toxin inh – Shiga toxin inhibition; hit rate 9.2% among 290,000; Vero cells, Shiga toxin protein synthesis inhibition reporter; inhibition, % at 38.7 µM; in the data active = inhibition mostly above about 28%, no sharp cut-off; inactive = mostly below about 43%; note: 0% is about no effect
CHX counter – affects cycloheximide protein synthesis inhibition readout, counter-screen; cell reporter, cycloheximide protein synthesis inhibition counterscreen; max response, %; hit rate 12% among 300,000; AID 2314; in the data active = max response mostly above about 13%, no sharp cut-off; inactive = mostly below about 14%; note: read at 38.3 µM for the half of the compounds with a filed dose; 0% is about no effect
* hit, by the source's call; ? = inconclusive; . = no result given; + = active, no number. In the library only some 12% were active in any assay of this set; here they are far more common.

SMILES	Sm TGR block	FMDV inh	Shiga toxin inh	CHX counter
O=C(N/N=C/c1cc([N+](=O)[O-])ccc1O)c1ccncc1	-3%	11%	-6	-2
O=S(=O)(Nc1cccnc1)c1cccc(C(F)(F)F)c1	-4%	18%	-4	7
NC(=O)[C@@H]1CCCN1C(=O)CCN1Cc2ccccc2OC(c2ccccc2F)C1 (some centres undefined)	.	-10%	.	.
COc1ccc(C(=S)NCS(=O)(=O)c2ccc(C)cc2)cc1	2.5µM*	0%	7	2
Cc1ccn2cc(C(=O)Nc3nnc(C)s3)nc2c1	1%	.	35	2
CCOc1ccc(CC(=O)NCc2ccc3c(c2)CCN3C(C)=O)cc1OCC	-7%	-2%	.	.
CCc1cccc(N=c2c([N+](=O)[O-])nn(-c3ccc4c(c3)OCCO4)n2O)c1	?	?	71*	11
Cc1nnc(SCc2ccccc2CSc2nnc(C)s2)s1	0%	-19%	-10	49*
CCCOc1ccc(C2=NNC(c3cccs3)=Nc3ccc(OC)cc32)cc1	1%	59%	98*	57*
CC(C)(C)OC(=O)CNC(=O)c1[nH]cnc1C(=O)NCC(=O)OCc1ccccc1	-3%	?	16	10*
COC(=O)c1sc(-c2ccccc2)cc1NC(=O)Nc1ccc(F)cc1	-3%	-14%	.	.
Oc1c(Cl)cc(CN2CCOCC2)c2cccnc12	1.3µM*	-25%	.	.
Cc1ccc2[nH]c(=O)c(CN(Cc3nnnn3C3CCCC3)C3CCCCC3)cc2c1	0%	.	1	-1
COc1cccc(OC)c1C(=O)Nc1cccc(-c2nc3cc(C)cc(C)c3o2)c1	9%	0%	.	.
O=S(=O)(Nc1cccc2cccnc12)c1cccs1	.	.	30	20*
CCC(c1ccccc1)c1nc(-c2cccnc2)no1 (centres undefined)	-4%	6%	-8	0
O=C(Cc1cn2ccsc2n1)OCc1ccccc1	-3%	15%	62*	27*
O=C1NCCN(Cc2ccc(Cl)c(F)c2)C1CC(=O)N1CCCCO1 (centres undefined)	25µM*	14%	15	-2
CCc1nn2c(=O)cc(COC(=O)c3ccc(NC(=O)c4cccs4)cc3)nc2s1	4%	-21%	.	.
O=C(c1ccco1)n1nc(-c2ccccc2)nc1NCc1ccc(F)cc1	-4%	16%	.	.
CCS(=O)(=O)c1ccc2oc(=O)c(/C=C(\O)c3ccc(Cl)cc3)nc2c1	-28%	-11%	3	3
C=CCn1c(O)c(N=NC(=O)CNC(=O)/C=C/c2ccc(OC)cc2)c2ccccc21	13%	8%	-3	-4
CS(=O)(=O)N1CCN(c2ccc(NC(=S)NC(=O)c3cccs3)cc2)CC1	-12%	-7%	17	16*
CSc1cccc(NC(=O)Cn2ncn3c(cc4ccccc43)c2=O)c1	1%	3%	.	.
CCOC(=O)CNS(=O)(=O)c1ccc(F)cc1Br	.	.	2	-5
SMILES	Sm TGR block	FMDV inh	Shiga toxin inh	CHX counter
O=C(Nc1cccc2cccnc12)c1ccc(Cl)cc1	1%	21%	45*	37*
CCCC(=O)NCC(c1cccs1)S(=O)(=O)c1ccc(C)cc1 (centres undefined)	-17%	4%	-10	-4
CCOCCn1ccc2c(OCC(=O)Nc3ccc(OC)c(OC)c3)cccc2c1=O	9%	25µM*	.	.
Cc1nn(C)c(C)c1CS(=O)(=O)c1ccccc1	22µM*	-9%	-5	3
O=C(Nc1ccc(Cl)cc1F)c1ccccc1Br	-9%	5%	130*	63*
Cc1cc(C)cc(NC(=S)/N=C(\N)Nc2nc(C)c3ccccc3n2)c1	4%	?	-7	-5
Cc1cccc(/C=N\Nc2cn[nH]c(=O)c2Cl)c1	3%	37%	36*	16*
COc1ccc(C2=C(N3CCN(c4cccc(C)c4)C(C)C3)c3ccccc3C2=O)cc1 (centres undefined)	?	0%	.	.
O=C(CCS(=O)(=O)c1ccccc1)N(CCCN1CCOCC1)c1nc2c(F)cccc2s1	11µM*	40µM*	.	.
OC1(c2ccc(Br)cc2)CCNCC1	50µM*	-8%	-2	-1
O=c1[nH]c2ccccc2c2ccccc12	44%	-3%	-20	-3
CCS(=O)(=O)c1ncc(N(Cc2ccccc2)Cc2ccco2)c(C(=O)Nc2ccc(C)c(C)c2)n1	-8%	-7%	.	.
CC(C)(C)C1CCc2onc(C(=O)Nc3cccnc3)c2C1 (centres undefined)	-3%	-29%	-12	-3
O=C1CCC(O)CCN1CCSc1ccccc1 (centres undefined)	1%	54%	50*	34*
CCOc1ccccc1C(=O)NC1(C(F)(F)F)C(=O)Nc2c1c(=O)[nH]c(=O)n2-c1ccccc1 (centres undefined)	8%	?	.	.
O=C(Nc1ccc2c(c1)OCO2)c1ccncc1	-29%	47%	18	15
Cc1nc2nc(SCc3ccccc3)nn2c(C)c1C	5%	43%	.	.
COc1cccc(CN2CC(C(=O)NCCCc3ccc(C)cc3)CCC2=O)c1 (centres undefined)	-8%	4%	48	19*
O=C(Nc1ccc2c(c1)OCCO2)C1CCCN(S(=O)(=O)Cc2ccccc2)C1 (centres undefined)	-4%	-5%	72*	56*
COc1ccc(/C=N/NC(=O)c2ccc3c(c2)OCCO3)cc1[N+](=O)[O-]	-1%	-5%	-2	-1
Cc1cc(C(=O)COC(=O)c2ccc3c(c2)OCO3)c(C)n1CC1CCCO1 (centres undefined)	-4%	81%	147*	40*
COc1ccc(-c2nn(CCC#N)cc2C=C(C#N)C#N)cc1	25µM*	-26%	0	3
Cc1nc2ccc(S(=O)(=O)N(C)CC(=O)Nc3ccc(C(C)C)cc3)cc2s1	2%	-2%	.	.
CN(C)C(CNC(=O)c1ccc(C2SCCS2)cc1)c1ccccc1 (centres undefined)	-17%	30%	55*	35*
CN(C)c1ccc(C(=S)NCc2ccco2)cc1	-15%	16µM*	+	85*
SMILES	Sm TGR block	FMDV inh	Shiga toxin inh	CHX counter
Cc1ccc2cccc(NC(=O)COc3ccccc3[N+](=O)[O-])c2n1	1%	-21%	.	.
CCOc1ccccc1NC(=O)C(C)N(c1ccccc1)S(C)(=O)=O (centres undefined)	1%	-14%	.	.
CSc1nc(-c2ccco2)nn1C(=O)c1ccco1	?	-8%	-15	-4
O=C1CC(C(=O)N2CCCc3ccccc32)CN1c1ccc(F)cc1 (centres undefined)	-1%	-4%	75*	25*
O=C(Nc1cccc(O)c1)c1ccc(S(=O)(=O)N2CCCCCC2)cc1	-4%	-9%	52*	18*
Cc1ccc(CCN=c2c([N+](=O)[O-])nn(-c3ccccc3)n2O)cc1	.	-21%	23	7
O=C(Nc1ccc(Cl)c(S(=O)(=O)N2CCOCC2)c1)c1ccc(OCC2CCCO2)cc1 (centres undefined)	-7%	7.9µM*	2	25
O=S(=O)(c1ccc2c(c1)OCCO2)N1CCN(S(=O)(=O)c2cc(F)c(Br)cc2F)CC1	.	.	-6	-9
COc1ccc(S(=O)(=O)NCCc2sc(C)nc2C)cc1F	0%	12%	.	.
CCn1cc(/C=N/O)c(C)n1	1%	-2%	-8	-1
CCCC(=O)Nc1ccc(NC(=O)c2cccs2)cn1	-11%	44%	98*	19*
Cc1ccc(Nc2cc(C)nc(N3CCOCC3)n2)cc1	-25%	11%	81*	26*
CC(=O)C1=C(O)C(=O)N(CCCN2CCOCC2)C1c1ccccc1[N+](=O)[O-] (centres undefined)	45µM*	53%	105*	35*
COc1cccc(C(=O)Nc2ccc(C(=O)OCc3cc(=O)n4nc(C5CC5)sc4n3)cc2)c1	-4%	-30%	.	.
